Among all 50,000 compounds or so, about 800 (1.6%) showed an effect of 50% or more. Shown is part of a subset that was picked to be rich in strong results.

Here are results for 26 molecules from PubChem BioAssay AID1240 (Sanford-Burnham Center for Chemical Genomics, 2008).

The target in the test is Bcl-2-like protein 10 (Homo sapiens) (UniProt Q9HD36). The test can be described thus: Phenotype converters, Bcl-B/TR3 peptide binding displacement, primary biochemical FP (AID 1240).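 Further: 0% = Bcl-B with tracer peptide and DMSO and 100% = tracer peptide lacking Bcl-B.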 Particulars: GST-Bcl-B / FITC-TR3 peptide fluorescence polarization; stronger effect = higher value; compound at 3.75 mg/L. In general terms: Fluorescence polarisation rises when a labelled molecule tumbles more slowly, as on binding a larger partner.
Bcl-2-like protein 10 (Homo sapiens), sequence (Q9HD36 whole entry, looked up): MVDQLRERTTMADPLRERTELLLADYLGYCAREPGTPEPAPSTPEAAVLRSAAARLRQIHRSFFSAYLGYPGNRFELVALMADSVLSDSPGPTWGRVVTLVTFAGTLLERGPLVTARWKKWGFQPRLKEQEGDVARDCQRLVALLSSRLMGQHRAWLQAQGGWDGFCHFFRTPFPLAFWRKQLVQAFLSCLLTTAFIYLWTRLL
`O=C1/C(=C\c2ccc(N3N=C(c4ccccc4)CC3c3ccccc3)cc2)SC(=S)N1C1CCS(=O)(=O)C1` (stereo unspecified): the displacement came out at -14.9%. Next, `COc1cccc(-c2csc(/C(C#N)=C/c3sccc3C)n2)c1`: -8.9%; `O=C(O)CCCCCN1C(=O)C(=O)/C(=C(/O)c2ccccc2)C1c1ccc([N+](=O)[O-])cc1` (stereo unspecified): -3.9%. Next, `COc1cc(C(=O)N2CCN(Cc3cccc(C(F)(F)F)c3)CC2)cc(OC)c1OC`: 3.1%; `CC1(C)CC(NC(=S)Nc2cccc(Cl)c2)CC(C)(C)N1`: -3.3%.

Take `C=CCN1C(=O)/C(=C\c2cn(Cc3ccc([N+](=O)[O-])cc3)c3ccccc23)C(=O)NC1=S`: the displacement was 87.4%. Turning to `Cc1ccc(-c2nc3ccccc3o2)cc1NC(=O)c1cccc(Cl)c1`, the displacement was 17%. Take `COC(=O)C1=C(C)N(c2ccccc2)/C(=C\c2ccc(OCC(=O)Nc3ccccc3OC)cc2)C1=O`: the displacement is 55.5%. Next, `C#CCn1cc(/C=C(/C#N)C(=O)Nc2ccc(OCC)cc2)c2ccccc21`: 5.9%; `COc1ccc(C(=O)/C=C/c2ccc(-c3ccc([N+](=O)[O-])cc3)o2)cc1`: 133%.

Take `COC(=O)C(C)Oc1cc2oc(=O)cc(-c3ccccc3)c2cc1Cl` (stereo unspecified): the displacement was determined as 10.3%. Turning to `CCOc1cc(/C=C2\C=C(c3ccc(Br)cc3)OC2=O)ccc1OC(C)=O`, the displacement turned out to be 12.6%. As for `CCOC(=O)c1c(N)sc(C(=O)Nc2ccccc2F)c1C`, the displacement stood at 12.7%. `Cc1ccc(/C=C(/C#N)C(=O)Nc2cccc(Br)c2)o1`: the displacement was -37.3%.

`COc1ccc(/C=c2\sc3n(c2=O)C(c2ccc(OC)cc2)C(C(=O)OC(C)C)=C(C)N=3)cc1` (stereo unspecified): the displacement was 10%. As to `CCOC(=O)c1ccc(-c2ccc(/C=C3/C(=O)NC(=O)N(c4ccc(OC)cc4)C3=O)o2)cc1`, the displacement is 86.2%.

As to `Nc1cccc2c1C(=O)c1c(N)cccc1C2=O`, the displacement is -4.2%. For `CC1(O)c2ccccc2C(=O)N1Cc1ccccc1` (stereo unspecified), the displacement is 12.6%. Next, `O=C(Nc1ccc2nn(-c3ccc(F)cc3)nc2c1)c1cc2ccccc2o1`: 2.5%; `CC(=O)NC1=NC(=O)/C(=C\c2ccc(C(C)C)cc2)S1`: -10.2%. As to `Cc1ccc([N+](=O)[O-])cc1NC(=O)CCCOc1ccccc1`, the displacement is 8.1%. Next, `CNc1ccc2[nH]nc3c2c1C(=O)c1ccccc1-3`: 173%. `Cc1cc(NC(=O)c2ccc(Cl)cc2Cl)ccc1NC(=O)c1ccccc1`: the displacement is -2.3%. Next, `COc1ccc(NC(=O)CCN2C(=O)/C(=C\c3cccc(OC)c3)SC2=S)cc1`: -5.5%; `COc1ccc(-c2ccc(/C=C/C(=O)c3ccc(Cl)cc3)o2)cc1`: -16.7%. With `CC1(C)Nc2ccccc2N(Cc2ccc(Cl)c(Cl)c2)C1=O`, the displacement is -7.9%.
